Screening data: PubChem, National Center for Advancing Translational Sciences (NCATS)
Only some compounds are listed: those with a hit (about 8.1% of all), similar ones and a draw of the others.
ELG1 DNA repair – inhibitors of ELG1-dependent DNA repair in HEK293T cells; Potency, µM (titrated, usually from 46.1 µM), actives largely listed as inhibitors; AID 504467; HEK293T ELG1-luciferase reporter, luminescence, 16 h; DNA damage induced by 5-fluorouridine; 330,000 compounds, 2.3% hits; note: nearly all actives have a fitted effect of over 55% in size
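Reporter activity after DNA damage by 5-fluorouridine is monitored. Compound-treated cells incubate 16 hr at 37 °C, then ONE-Glo is added for 30 min before luminescence reading.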
SW480 rerep – inducers of DNA re-replication in SW480 colon cancer cells. SW480 DNA re-replication, Hoechst DNA content imaging, 48 h. Potency, µM (doses to about 46.1 µM), actives largely listed as activators. 340,000 compounds, 1.8% hits. AID 624297; note: nearly all actives have a fitted effect of over 55% in size
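Image-based DNA-content assay: after two days of treatment, nuclei were labelled with the DNA dye Hoechst and imaged, and hits were compounds raising the count of nuclei showing high fluorescence intensity.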
KB-3-1 cytotox – kills parental KB-3-1 adenocarcinoma cells | KB-3-1 viability, CellTiter-Glo ATP luminescence, 72 h | Potency, µM (top dose mostly 46.1 µM), usual class: cytotoxic | 400,000 compounds, 1.4% hits | AID 1347075; note: nearly all actives have a fitted effect of over 60% in size
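Multi-concentration cytotoxicity screen in KB-3-1 cells grown in DMEM lacking phenol red with 10% FBS. After 72 h at 37 °C with compound, ATP-dependent luminescence was recorded.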
KB-V1 MDR tox – KB-V1 MDR subline cytotoxicity | Potency, µM (top dose mostly 46.1 µM), most hits filed as cytotoxic | 400,000 compounds, 3.4% hits | KB-V1 MDR cells viability, CellTiter-Glo, 72 h; note: nearly all actives have a fitted effect of over 60% in size
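Potencies derive from concentration-effect curves fitted to normalized luminescence (CellTiter-Glo) of KB-V1 cells treated for 72 h at 37 degrees C in phenol-red-free DMEM containing 10% FBS.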
MCF10A rereplic – inducers of DNA re-replication in MCF 10A breast cells. AID 624296. 350,000 compounds, 2.9% hits. Potency, µM (doses to about 46.1 µM), usual class: activators. MCF 10A DNA re-replication, Hoechst nuclear intensity, 48 h; note: nearly all actives have a fitted effect of over 50% in size
A number is an active result; i = inactive; ? = inconclusive; nt = no result given; [ ] = dose if it differs, or a comment. Calls come from the whole dose curve; as a rule, active = well fitted curve in the direction sought with a large enough effect; inconclusive = small, poorly fitted or top-dose-only effect, or another doubt; inactive = no such curve, though single readings can be large; an effect the other way counts as inactive or inconclusive.

SMILES	ELG1 DNA repair	SW480 rerep	KB-3-1 cytotox	KB-V1 MDR tox	MCF10A rereplic
N#Cc1nc(Cc2cccc3ccccc23)oc1N1CCN(c2ccccc2)CC1	i	i	i	i	i
COC(=O)c1ccc(OCC2c3cc(OC)c(OC)cc3CCN2C(=O)c2ccco2)cc1 (stereo not given)	?	i	i	6.51µM	?
COc1ccc(CCNC(=O)CN(c2cc(OC)ccc2OC)S(=O)(=O)c2ccccc2)cc1	i	i	i	23.1µM	i
CCOc1ccccc1NC(=O)Cn1c(=O)ccc2cc(S(=O)(=O)N3CCC(C)CC3)ccc21	nt	nt	i	i	nt
Cc1cc2nn(-c3ccc(F)cc3)nc2cc1NC(=O)c1cccc2ccccc12	nt	nt	i	i	nt
N#Cc1c(-n2cccc2/C=N/O)sc2c1CCCC2	i	i	i	23µM	i
CCOC(=O)/C=C1\SCC(=O)N1CC(=O)NCc1ccc(OC)c(OC)c1	i	i	i	i	i
CCOC(=O)c1nnn(-c2nc(OC)nc(N3CCCCC3)n2)c1-c1ccccc1	18µM	nt	nt	nt	nt
Cc1ccc(C)c(Cn2nnc3c(=O)[nH]c(C4CCN(C(=O)c5cccs5)CC4)nc32)c1	?	i	i	i	?
CCc1ccc(N2C(=O)CSC23C(=O)N(Cc2cccc(F)c2)c2ccccc23)cc1 (stereo not given)	nt	nt	?	12µM	nt
CCOC(=O)C1(Cc2cccc(Cl)c2)CCCN(C(=O)CCNC(C)=O)C1 (stereo not given)	i	i	i	i	i
CCCCN(CC(=O)NCc1ccc(F)cc1)C(=O)c1ccco1	i	i	i	i	i
CC12CCC(=O)C=C1CCC1C2C(O)CC2(C)C1CCC21OCC1=O (stereo not given)	nt	i	i	i	i
Cc1ccc(N2NC(=O)/C(=C\c3cc4c(cc3[N+](=O)[O-])OCO4)C2=O)cc1C	?	i	?	i	18µM
CNC(=O)c1c(NC(=O)c2ccc(S(=O)(=O)N3CCCc4ccccc43)cc2)sc2c1CCN(C)C2	?	?	i	i	21µM
CC(C)(CO)NCc1cccs1	i	1.3µM	?	i	i
Cc1ccc(S(=O)(=O)NC(=O)C2(C)CCN2C(=O)C2(c3ccc(Cl)cc3)CCC2)cc1 (stereo not given)	nt	nt	i	i	nt
O=C1c2c(Br)c(Br)c(Br)c(Br)c2C(=O)N1c1ccccn1	i	i	i	i	0.65µM
Clc1ccc(-c2nn3c(-c4cccc(Cl)c4)nnc3s2)cc1	i	nt	nt	nt	nt
Cc1cc(NC(=O)COC(=O)C(Nc2ccc(C(F)(F)F)cc2Cl)C(C)C)no1 (stereo not given)	?	i	i	i	21µM
CCN(CC)CCCNC(=O)/C(=C\c1cccn1C)NC(=O)c1cccs1	i	i	i	i	i
CCn1c(SCC(=O)N2CCC(C)CC2)nnc1-c1ccco1	i	i	i	i	i
CN1CCN(c2nc3c(c(=O)[nH]c(=O)n3C)n2CCCSc2nnnn2-c2ccccc2)CC1	i	i	i	i	i
COc1ccc(-c2oc3ccccc3c2C#Cc2cncn2C)cc1	?	?	i	?	18µM
O=c1oc2cc(O)ccc2cc1S(=O)(=O)c1ccccc1	?	i	i	?	2.6µM
SMILES	ELG1 DNA repair	SW480 rerep	KB-3-1 cytotox	KB-V1 MDR tox	MCF10A rereplic
CCOC(=O)c1ccc(NC(=O)Cn2nc(C)c3ccccc3c2=O)cc1	i	?	i	i	i
Cc1nc(N)nc(N)c1-c1ccc(Cl)c(Cl)c1	nt	i	?	i	i
O=C(O)c1cccnc1SC1CC(=O)N(c2ccc(OC(F)F)cc2)C1=O (stereo not given)	i	?	i	i	i
COc1ccc(/C=C/c2c(-c3ccc(OC)cc3)sc3ccc(N4CCOCC4)cc23)cc1	?	i	i	i	8.2µM
COc1ccc(CNc2ncnc3sccc23)cc1OC	?	i	?	16.4µM	i
Cc1cccnc1NC(=S)NC(=O)/C=C/c1ccccc1	i	i	i	i	i
CC1(C(=O)Nc2ccccc2Br)CCN1C(=O)Cc1ccccc1Cl (stereo not given)	nt	nt	i	i	nt
COc1ccccc1CC(=O)Nc1ccc(S(=O)(=O)N2CCN(C)CC2)cc1	i	i	i	i	i
O=C(CSc1nnc(Cc2cccs2)n1C1CCCCC1)N1CCN(C(=O)c2ccco2)CC1	i	i	i	i	i
COC(=O)c1cn(-c2ccccc2)nc1-c1ccc(OC)cc1	26µM	i	i	i	i
COc1ccc(/C=C/C(=O)NCc2cnn(C)c2C)cc1COc1ccc(Br)cc1	?	i	i	15µM	?
COc1cc2c(cc1OC)C(COc1ccccc1OC)N(C(=O)COc1ccc(Cl)cc1)CC2 (stereo not given)	nt	nt	i	20.6µM	nt
O=C(C[n+]1ccc2ccccc2c1)Nc1cc(C(F)(F)F)ccc1Cl	i	?	i	i	i
c1ccc(NCc2nc3ccccc3n2CCOc2ccccc2)cc1	?	nt	i	?	i
COc1ccc(-n2nnnc2CNC(=O)c2c(-c3ccccc3Cl)noc2C)cc1	nt	nt	i	i	nt
O=C(CCS(=O)(=O)c1ccc(F)cc1)Nc1nc(-c2ccncc2)cs1	i	?	i	i	18.4µM
CC(=O)Nc1ccc(C(=O)OCC(=O)c2cccc([N+](=O)[O-])c2)cc1	i	i	i	i	i
CCN=C1S/C(=C\c2cc(OCC)c(O)cc2Br)C(=O)N1CC	18µM	?	?	i	18µM
O=C(C1=C[C@H](c2ccc3c(c2)OCO3)C[C@H](OCc2ccc(CO)cc2)O1)N1CCN(Cc2ccc3c(c2)OCO3)CC1	16.4µM	i	?	i	i
Cc1nc(N2CCN(C(=O)c3ccco3)CC2)c2c3c(sc2n1)CCCC3	18µM	i	i	21µM	i
CO/N=C/c1ccc(N2CCN(C(=O)c3ccc(Cl)cc3Cl)CC2)c([N+](=O)[O-])c1	i	i	13µM	2.59µM	i
CC(Sc1c[nH]c2ccccc12)C(=O)O (stereo not given)	i	?	i	i	8.2µM
CC(C)NC(=S)NNc1ncnc2sc3c(c12)CC(C)(C)OC3	nt	i	i	i	i
CCCN1CCN(C(=O)C2CCN(S(=O)(=O)c3c(C)noc3/C=C/c3ccc(C)cc3)CC2)CC1	i	16.4µM	25.9µM	?	?
Nc1nonc1-n1nnc(C(=O)N/N=C/c2ccccc2)c1CN1CCc2ccccc21	i	i	?	i	i
COc1ccc(Nc2nc3ccccc3n3cnnc23)cc1	?	i	i	13µM	?
Cn1nc(-c2ccccc2F)c2cc(C(=O)N3CCN(c4ccccc4F)CC3)sc21	nt	nt	?	5.17µM	nt
Cc1ccc(Cc2nnc3n(-c4cccc(C)c4)nc(C(=O)c4ccccc4)n3c2=O)cc1	?	i	?	?	i
COc1ccccc1C(CNC(=O)c1cccc(S(=O)(=O)N2CCCc3ccccc32)c1)N(C)C (stereo not given)	nt	i	i	5.8µM	i
C(=C\c1nc2ccccc2[nH]1)/c1ccccc1	?	15µM	18µM	i	5.2µM
